Experimental findings from PubChem BioAssay (NCATS) are described below.

Records with an inconclusive call do not appear. The source made the active and inactive calls. Calls follow the shape of the dose curve; as a rule, active = well fitted cell-killing curve with a large enough effect; inconclusive = small, poorly fitted or top-dose-only effect, or effect the other way; inactive = no such curve, though single readings can be large or run the other way.

A short description of experiment [1]: Quantitative High-Throughput drug screen in 47 multiple myeloma cell lines against the NCATS MIPE library collection: INA6_PLB cell viability assay (AID 1918965; also: nearly all actives have a fitted effect of over 55% in size; also: potency is read from the fitted curve at half-maximal effect). The conditions noted are these: INA6 myeloma viability, CellTiter-Glo ATP luminescence, 48 h; series mostly up to 45.8 µM. The essentials:
(§1)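 Myeloma cells (500 per well) were exposed to MIPE 4.0 compounds by pin transfer and incubated 48 hours at 37C, 5% CO2. Viability was read as ATP by CellTiter-Glo luminescence, normalised to DMSO (100%) and media-only (0%) wells.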
For orientation: In ATP-based viability assays light output follows the ATP content of the culture.

Experiment [2] can be described thus: Quantitative High-Throughput drug screen in 47 multiple myeloma cell lines against the NCATS MIPE library collection: KMS12PE_JCRB cell viability assay (AID 1918972). Also: nearly all actives have a fitted effect of over 30% in size. The settings on record: KMS12PE myeloma viability, CellTiter-Glo ATP, 48 h; series mostly up to 45.8 µM. In outline:
as §1

A short description of experiment [3]: Quantitative High-Throughput drug screen in 47 multiple myeloma cell lines against the NCATS MIPE library collection: JJN3_DSMZ cell viability assay (AID 1918966; also: nearly all actives have a fitted effect of over 50% in size). The settings on record: JJN3 myeloma cells viability, CellTiter-Glo ATP, 48 h; series mostly up to 45.8 µM. The essentials:
(§2)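 Approved and investigational drugs from MIPE 4.0 were added by pin tool to 500 cells per well. After 48 hours at 37C, ATP-based CellTiter-Glo luminescence indicated remaining viability.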

Experiment [4] can be described thus: Quantitative High-Throughput drug screen in 47 multiple myeloma cell lines against the NCATS MIPE library collection: H1112_PLB cell viability assay (AID 1918967; also: nearly all actives have a fitted effect of over 30% in size). The settings on record: H1112 myeloma cells viability, ATP luminescence, 48 h; series mostly up to 45.8 µM. In outline: as §2
Experiment [5] in a line: Quantitative High-Throughput drug screen in 47 multiple myeloma cell lines against the NCATS MIPE library collection: KMS12BM_JCRB cell viability assay (AID 1918971). Also: nearly all actives have a fitted effect of over 35% in size. Also: potency is read from the fitted curve at half-maximal effect. The conditions noted are these: KMS12BM myeloma viability, CellTiter-Glo ATP, 48 h; series mostly up to 45.8 µM. The essentials:
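Inhibition of cell viability is measured here. Each line was plated at 500 cells per well, treated with MIPE 4.0 drugs, kept 48 hours at 37C, then assayed for ATP content by CellTiter-Glo luminescence.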

A short description of experiment [6]: Quantitative High-Throughput drug screen in 47 multiple myeloma cell lines against the NCATS MIPE library collection: KMS27_JCRB cell viability assay (AID 1918970). Also: nearly all actives have a fitted effect of over 30% in size. The settings on record: KMS27 myeloma cells, CellTiter-Glo ATP viability, 48 h; series mostly up to 45.8 µM. In outline:
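Each line is seeded at 500 cells per well and treated with library compounds for 48 hours under 37 °C, 5% CO2. CellTiter-Glo is then added for 5 min at room temperature before median relative luminescence is recorded.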

Experiment [7] can be described thus: Quantitative High-Throughput drug screen in 47 multiple myeloma cell lines against the NCATS MIPE library collection: KMS21BM_JCRB cell viability assay (AID 1918974). The settings on record: ATP luminescence, 48 h; viability: at 45.8 µM (top of the series) unless noted. The essentials: as §2
Experiment [8] is described as follows: Quantitative High-Throughput drug screen in 47 multiple myeloma cell lines against the NCATS MIPE library collection: KMS20_JCRB cell viability assay (AID 1918973). Also: nearly all actives have a fitted effect of over 45% in size. The conditions noted are these: CellTiter-Glo ATP, 48 h; series mostly up to 45.8 µM. The essentials:
as §2

For the molecule `Nc1ncnc2nc(-c3ccc(N4CCOCC4)nc3)cc(-c3cccc(Br)c3)c12`, the Potency in experiment [1] was 18.7 µM (active). For the same molecule, the Potency result in experiment [2] was “inactive”.
As to `COc1cc(Nc2ncc3c(n2)-c2ccc(Cl)cc2C(c2c(F)cccc2OC)=NC3)ccc1C(=O)O`, the Potency result in experiment [3], in experiment [4] and in experiment [5] was “inactive” throughout.
Regarding `O=C(Nc1ccc(F)c(C(F)(F)F)c1)Nc1nnc(-c2ccncc2)s1`, the Potency in experiment [1] was 2.35 µM (active). Moreover, the Potency entry in experiment [6] and in experiment [7] was “inactive” in each case.
Take `COc1ccc(CC2=NN3C([C@@H](CCc4ccccc4)[C@@H](C)O)=NC(C)C3C(=O)N2)cc1OC` (stereo partly specified): the Potency entry in experiment [3], in experiment [4], in experiment [5], in experiment [2] and in experiment [8] was “inactive” each time.
Consider `CC[C@@H](C)[C@H](NC(=O)[C@H](CC1CCCCC1)NC(=O)c1ccno1)C(=O)N1CCC2(CCc3ccccc32)CC1`, for which the Potency entry in experiment [1] and in experiment [2] was “inactive” in each case. Further, the Potency in experiment [5] is 9.35 µM (active).
